28 compounds from the supplement of paper PMC6522484 can be followed below.

± gives the standard deviation of the averaged measurements.

Assay [1] concerns DLD1. Briefly: cell viability (CellTiter-Glo) relative to plate median (fraction of plate median); higher = more viable cells. As to conditions: 5 µM; treatment time 24 h; reporter: 7TFP. The essentials: (§1)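 Colorectal cancer cell lines stably carrying lentiviral TCF/Wnt firefly luciferase reporters (7TFP or TCF4/Wnt) were plated in 384-well plates and, 24 h later, given library compounds at a final 5 µM for 24 h. Firefly luciferase or CellTiterGlo luminescence was read on parallel plates with a Tecan F500 reader. Each well's signal was normalised to the plate median in webcellHTS2 (additive, without log transformation). Values are the mean of two independent replicates.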

The test system of another assay is HCT116. The description is as above. The settings on record: 5 µM; treatment time 24 h; reporter: TCF4/Wnt. The method in brief: as §1
Assay [2] concerns SW480. The description is as above. The settings on record: 5 µM; treatment time 24 h; reporter: 7TFP. The method in brief:
as §1

Assay [3] relates to DLD1. The assay can be described thus: TCF/Wnt firefly luciferase reporter signal relative to plate median (fraction of plate median); higher = higher Wnt reporter signal. The settings on record: 5 µM; treatment time 24 h; reporter: 7TFP. The essentials: as §1
The subject of assay [4] is SW480. Described as above. As to conditions: 5 µM; treatment time 24 h; reporter: 7TFP. The method in brief:
as §1

As to `COc1cc(Cc2cnc(N)nc2N)cc(OC)c1OC`, the cell viability in the assay on DLD1 [1] is 0.988 ± 0.013; in the assay with HCT116, 1 ± 0.15; in the assay with SW480 [2] it was 0.991 ± 0.013. The “TCF/Wnt firefly luciferase reporter signal” value came to 1 ± 0.057 with DLD1 [3] and 0.831 ± 0.17 with SW480 [4].
`O=C([O-])[C@H]1/C(=C/CO)O[C@@H]2CC(=O)N21.[Li+]`: the cell viability worked out at 1.045 ± 0.0071 in the assay on DLD1 [1], 1.04 ± 0.064 in the assay on HCT116 and 1.02 ± 0.049 in the assay on SW480 [2]. Besides, the “TCF/Wnt firefly luciferase reporter signal” value in the assay with DLD1 [3] amounted to 1.04 ± 0.092; in the assay on SW480 [4] it was 1.125 ± 0.0071.
As to `C=C1CC[C@H](O)C/C1=C/C=C1\CCC[C@]2(C)[C@@H]([C@H](C)/C=C/[C@H](C)C(C)C)CC[C@@H]12`, the figures for the cell viability in the assay with DLD1 [1], in the assay on HCT116 and with SW480 [2] were 0.982 ± 0.054, 0.995 ± 0.11 and 0.954 ± 0.016, respectively. Besides, the “TCF/Wnt firefly luciferase reporter signal” value was 1.07 ± 0.16 in the assay on DLD1 [3] and 1.09 ± 0.014 with SW480 [4].
For `C#CCN(C)Cc1ccccc1`, in that order: 0.947 ± 0.053, 1.08 ± 0.042, 0.943 ± 0.0099, 1.14 ± 0.014 and 1.03 ± 0.05.
For `O=C1c2ccc(O)c(O)c2C(=O)c2c(O)ccc(O)c21`, in that order: 0.966 ± 0.048, 0.877 ± 0.023, 0.964 ± 0.03, 1.09 ± 0.092 and 1.1 ± 0.085.
As to `O=c1[nH]cc(F)c(=O)[nH]1`, the cell viability in the assay on DLD1 [1] was found to be 1.03 ± 0.083; in the assay with HCT116, 0.905 ± 0.054; in the assay with SW480 [2], 1.11 ± 0.014. The “TCF/Wnt firefly luciferase reporter signal” value with DLD1 [3] stood at 1.01 ± 0.13; in the assay with SW480 [4], 0.9685 ± 0.0064.
On to `NCCC(=O)N[C@@H](Cc1c[nH]cn1)C(=O)O`, for which the cell viability in the assay on DLD1 [1] was 1.08 ± 0.064; with HCT116, 1.04 ± 0.021; in the assay on SW480 [2] it was 1.01 ± 0.016. For the same compound, the “TCF/Wnt firefly luciferase reporter signal” value with DLD1 [3] turned out to be 1.24 ± 0.092; in the assay with SW480 [4] it was 1.17 ± 0.11.
For `CN(C)c1ccc2nc3ccc(=[N+](C)C)cc-3sc2c1`, in that order: 1 ± 0.052, 0.878 ± 0.021, 1.16 ± 0.071, 1.06 ± 0.078 and 1.11 ± 0.021.
For `CC(C(=O)O)c1ccc2c(c1)[nH]c1ccc(Cl)cc12` (stereo not given), in that order: 1.02 ± 0.063, 1.03 ± 0.061, 0.968 ± 0.0071, 1.04 ± 0.042 and 1.09 ± 0.021.
For `CCc1cc(C(N)=S)ccn1`, in that order: 0.964 ± 0.035, 1.02 ± 0.028, 0.987 ± 0.0071, 1.07 ± 0.078 and 1.09 ± 0.028.
Take `O=c1cc[nH]c(=S)[nH]1` [Thiouracil]: the cell viability in the assay with DLD1 [1] was found to be 1.08 ± 0.17; in the assay on HCT116, 1.12 ± 0.11; in the assay on SW480 [2], 1.04 ± 0.064. The results for the “TCF/Wnt firefly luciferase reporter signal” value in the assay on DLD1 [3] and with SW480 [4] were 0.944 ± 0.093 and 0.8625 ± 0.00071, respectively.
For `CCCCC(=O)O[C@]1(C(=O)CO)[C@@H](C)C[C@H]2[C@@H]3CCC4=CC(=O)C=C[C@]4(C)[C@@]3(F)[C@@H](O)C[C@@]21C`, in that order: 1.04 ± 0.021, 1.15 ± 0.028, 0.987 ± 0.047, 0.868 ± 0.011 and 0.942 ± 0.22.
In the case of `CCc1cccc2c3c([nH]c12)C(CC)(CC(=O)O)OCC3` (stereo not given), the cell viability with DLD1 [1] was 0.949 ± 0.073; in the assay on HCT116, 0.957 ± 0.089; in the assay on SW480 [2], 0.921 ± 0.025. Further, the “TCF/Wnt firefly luciferase reporter signal” value in the assay with DLD1 [3] is 1.04 ± 0.021; in the assay with SW480 [4], 1.08 ± 0.035.
For `C=C1C(N)CC2CC1C2(C)C` (stereo not drawn) [3-AMINO-beta-PINENE], in that order: 0.974 ± 0.093, 0.9965 ± 0.005, 0.918 ± 0.024, 0.893 ± 0.0071 and 0.888 ± 0.016.
For `O=C(CC(=O)c1ccccc1)c1ccccc1`, in that order: 0.972 ± 0.069, 0.82 ± 0.026, 1.03, 1.15 ± 0.021 and 1.17 ± 0.057.
As to `c1ccc(-c2ccc(C(c3ccccc3)n3ccnc3)cc2)cc1` (stereo not given), the cell viability with DLD1 [1] worked out at 1.03 ± 0.035; in the assay on HCT116, 1.01 ± 0.026; in the assay with SW480 [2], 0.965 ± 0.011. In addition, the “TCF/Wnt firefly luciferase reporter signal” value with DLD1 [3] came out at 0.938 ± 0.016; in the assay with SW480 [4] it was 0.923 ± 0.033.
For `COc1ccc(C(C)=O)c(O)c1`, in that order: 1 ± 0.037, 1.04 ± 0.09, 1.05 ± 0.014, 1.06 ± 0.071 and 1.03 ± 0.068.
For `CC(=O)O[C@H]1CC[C@]2(C)C(C[C@@H](OC(C)=O)[C@]3(C)C4=CC(=O)O[C@H](c5ccoc5)[C@@]4(C)CCC23)C1(C)C` (stereo partly drawn) [3-DEOXO-3beta-ACETOXYDEOXYDIHYDROGEDUNIN], in that order: 1 ± 0.057, 1.14 ± 0.19, 0.982 ± 0.04, 1.05 ± 0.021 and 0.864 ± 0.09.
In the case of `Nc1nc2[nH]cnc2c(=S)[nH]1`, the cell viability in the assay on DLD1 [1] was 0.706 ± 0.016; with HCT116, 0.761 ± 0.037; in the assay with SW480 [2], 0.828 ± 0.11. The entries for the “TCF/Wnt firefly luciferase reporter signal” value with DLD1 [3] and with SW480 [4] were 0.752 ± 0.033 and 0.799 ± 0.025, respectively.
For `O=C1C=C2CC3(O)COc4cc(O)ccc4C3=C2C=C1O` (stereo not given), in that order: 1.02 ± 0.11, 1.06 ± 0.12, 0.98 ± 0.016, 1.015 ± 0.0071 and 1.02.
For `CCN1CCN(C(=O)N[C@@H](C(=O)N[C@@H]2C(=O)N3[C@@H]2SC(C)(C)[C@@H]3C(=O)O)c2ccccc2)C(=O)C1=O`, in that order: 0.994 ± 0.0085, 0.993 ± 0.039, 1.02 ± 0.039, 1.05 ± 0.014 and 1.03 ± 0.086.
For `COc1c2ccoc2nc2c(OC)c(OCC(O)C(C)(C)O)ccc12` (stereo not given), in that order: 1.02 ± 0.038, 1 ± 0.014, 1 ± 0.013, 1.03 ± 0.047 and 1.02 ± 0.057.
For the compound `Nc1nc(=O)c2c([nH]1)NCC(CNc1ccc(C(=O)N[C@@H](CCC(=O)O)C(=O)O)cc1)N2C=O` (stereo not given in full), the cell viability came to 1 ± 0.085 in the assay with DLD1 [1], 1.03 with HCT116 and 1.01 ± 0.019 with SW480 [2]. The “TCF/Wnt firefly luciferase reporter signal” value in the assay on DLD1 [3] was determined as 1.02 ± 0.12; in the assay with SW480 [4], 1.01 ± 0.028.
`COC(=O)[C@H]1[C@H]2C[C@@H]3c4[nH]c5cc(OC)ccc5c4CCN3C[C@H]2C[C@@H](OC(=O)c2cc(OC)c(OC)c(OC)c2)[C@@H]1OC`: the figures for the cell viability in the assay on DLD1 [1], in the assay with HCT116 and with SW480 [2] were 0.932 ± 0.065, 1.02 ± 0.07 and 0.972 ± 0.054, respectively. The “TCF/Wnt firefly luciferase reporter signal” value came to 0.974 ± 0.093 with DLD1 [3] and 1.01 ± 0.018 in the assay with SW480 [4].
For the compound `C=C1CCC(C2CC(=O)OC2=O)C(=O)CCC2C1CC2(C)C` (stereo not given), the figures for the cell viability in the assay with DLD1 [1], in the assay with HCT116 and in the assay with SW480 [2] were 1.01 ± 0.049, 1.04 ± 0.09 and 0.958 ± 0.0085, respectively. Also, the “TCF/Wnt firefly luciferase reporter signal” value in the assay on DLD1 [3] turned out to be 1.01 ± 0.19; in the assay with SW480 [4] it was 0.901 ± 0.018.
For `CN(C(=O)C(Cl)Cl)c1ccc(OC(=O)c2ccco2)cc1`, in that order: 0.95 ± 0.0014, 0.879 ± 0.2, 1.03 ± 0.021, 0.833 ± 0.14 and 0.934 ± 0.043.
For `C=C(C)[C@@H]1CC[C@]2(CO)CC[C@]3(C)[C@H](CC[C@@H]4[C@@]5(C)CC[C@H](O)C(C)(C)[C@@H]5CC[C@]43C)[C@@H]12`, in that order: 0.995 ± 0.064, 0.973 ± 0.053, 0.978 ± 0.027, 1.135 ± 0.0071 and 1.045 ± 0.0071.
For `C=CCCCCCCCCCCCc1ccco1`, in that order: 0.98 ± 0.085, 1 ± 0.069, 1.01 ± 0.035, 0.854 ± 0.0099 and 0.957 ± 0.028.
